This is part of a sample that, as a whole, favours compounds with a hit. Of some 83,000 tested, about 20% had one in any assay.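 Testing used 96-well plates and a 48-hour single-concentration exposure. Example: -40 means 40% of the starting cells died.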 Values without a mark were called inactive. Calls of active or inactive are those of the source. The calls were made as follows: active = growth percent below 10; inactive = the rest.
What follows are compounds tested on IGROV1 ovarian (assay: NCI-60 one-dose screen, 48 h (100 = growth as untreated, 0 = no growth, -100 = all killed)). Conditions: 10 µM unless noted.
Cc1ccc(Cc2cnc(NC(=O)/C=C/c3cccc(C)c3)s2)cc1 was tested, and the growth was 18.3%. CC1(C)[C@@H](O)CC[C@]2(C)[C@H]3CC[C@@H]4[C@H]5[C@H](C(=O)/C=C/c6ccc(C(F)(F)F)cc6)CC[C@]5(CO)CC[C@@]4(C)[C@]3(C)CC[C@@H]12 gave a growth of 61.5%. With COc1cc2ncnc(Nc3ccc(OCc4cccc(F)c4)c(Cl)c3)c2cc1NC(=O)C1CCCC1 the growth was 52.2%. C=C(C)[C@@H]1CC[C@]2(c3nnc(-c4ccncc4)o3)CC[C@]3(C)[C@H](CC[C@@H]4[C@@]5(C)CCC(=O)NC(C)(C)[C@@H]5CC[C@]43C)[C@@H]12 was tested, and the growth was 92.3%. CCc1cccc(CC)c1NC(=O)c1sc2nc3c(cc2c1N)CCCC3 showed a growth of 64.5%. For CCc1ccccc1NC(=O)c1sc2nc3c(cc2c1N)CCCC3, the growth was 64.8%. O=Cc1nc2ccccc2[nH]1 showed a growth of 107%. Compound C[C@@H]1CCCCCCCCC[C@H](O)C(=O)C[C@@H](SC[C@@H](O)C(=O)O)C(=O)O1 has a growth of 115%. C=C(C)[C@@H]1CC[C@]2(C(=O)N3CCN(CC)CC3)CC[C@]3(C)[C@H](CC[C@@H]4[C@@](C)(CCC(=O)N5CCN(CC)CC5)[C@H](C(=C)C)CC[C@]43C)[C@@H]12 was tested, and the growth was 73.6%. Brc1ccc(Cn2nnnc2-c2ccn(-c3ccccc3)n2)cc1 was tested, and the growth was 77.8%. CCCCN1CCCCn2c1nc1c2c(=O)n(C)c(=O)n1C gave a growth of 106%. For CCCCC[C@H]1CC=C2C(=O)C=C[C@@H]2CC=CCCCC(=O)O[C@@H](CCCCC)CC=C2C(=O)C=C[C@@H]2CC=CCCCC(=O)O[C@@H](CCCCC)CC=C2C(=O)C=C[C@@H]2CC=CCCCC(=O)O1, the growth was -46.1% [8.75 µM] (active). CC(C)=CCC[C@](C)(O)[C@H]1CC[C@]2(C)[C@@H]1CC[C@@H]1[C@@]3(C)C/C(=C/c4cccc([N+](=O)[O-])c4)C(=O)C(C)(C)[C@@H]3CC[C@]12C gave a growth of 107%. Work on Cn1cc(-c2csc(-c3cn(CCNC(=O)OC(C)(C)C)c4ccc(F)cc34)n2)c2cccnc21 yielded a growth of 49.4%. Work on CN1CCN(CCOc2ccc(-c3cnc4c(-c5ccccc5F)cnn4c3)cc2)CC1 yielded a growth of 57.3%. With Cc1cc(N2CCCCC2)nc(N(CCCNc2ccnc3cc(Cl)ccc23)Cc2ccco2)n1 the growth was 4.05% (active). In the case of Brc1ccc2c(c1)c(-c1nc(-c3c[nH]c4ncccc34)cs1)cn2CCCN1CCCCC1, the growth is reported as 6.09% (active). Compound NC1=C(C/C(N)=N\O)C(c2ccccc2Cl)c2c(ccc3ccccc23)O1 (stereo unspecified) has a growth of 59.2%. O=C1Nc2ccccc2/C1=C/c1cn(CCCn2c3ccccc3c(=O)c3ccccc32)c2ccccc12 was tested, and the growth was 45.8%. For COC(=O)[C@]12CC[C@@H](C)[C@H](C)[C@@H]1C1=CC[C@@H]3[C@@]4(C)C(c5ncon5)=C[C@@](C)(CO)C4=CC[C@@]3(C)[C@]1(C)CC2, the growth was -10.8% (active). c1ccc(CN2C(c3ccccc3)=Nc3ccccc3C2c2c[nH]c3ccccc23)cc1 (stereo unspecified) was tested, and the growth was 19.3%. In the case of CC1(C)NCCC[C@]2(C)[C@H]3CC[C@@H]4[C@H]5[C@H](C(=O)/C=C/c6ccccn6)CC[C@]5(CO)CC[C@@]4(C)[C@]3(C)CC[C@@H]12, the growth is reported as 63.4%. In the case of Cc1cccc(C)c1NCc1nc(-c2ccccc2)n[nH]1, the growth is reported as 94.6%. Compound COc1cccc(-c2nn(-c3ccccc3)cc2-c2ccnc(NCCNS(=O)(=O)c3cccc(F)c3)c2)c1 has a growth of 38%. In the case of N#C/C(=C\c1ccc(-c2ccc(Cl)cc2)o1)c1nc(-c2ccco2)cs1, the growth is reported as 68.1%. COc1cc(-c2cc3cc(O)ccc3oc2=O)cc(OC)c1OC showed a growth of 98.7%.

Reference: PubChem BioAssay (NCI)
